Several values for one entry are separate records, joined by “and”; a condition that tells them apart may be missing. Equal values may be shown once. Results filed as inconclusive are left out. Activity calls are given as the source filed them. Calls come from the whole dose curve; as a rule, active = well fitted curve in the direction sought with a large enough effect; inconclusive = small, poorly fitted or top-dose-only effect, or another doubt; inactive = no such curve, though single readings can be large; an effect the other way counts as inactive or inconclusive.
What was measured:
[1] = Cell Viability - N2a (AID 540); conditions: N2a mouse neuroblastoma cell viability; activity change, negative = cytotoxicity: at 92.2 µM (top of the series);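 note: cells exposed to compound for 40 h at 37 °C; plate controls were DMSO alone for no effect and tamoxifen control for full effect; nearly all actives have a fitted effect of over 45% in size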
Summary of the method: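 First, 1500 N2a cells per well incubate 5 hr at 37 °C; next, compounds are added and incubated 40 hr at 37 °C; finally CellTiter-Glo is added and luminescence read after 20 min, with AC50 derived by Hill modeling.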

[2] = Cellular Toxicity (caspase-3) Jurkat (AID 655); conditions: Jurkat caspase-3 activation, luminescence; caspase-3 activation: at 92.2 µM (top of the series), DMSO = 0%, tamoxifen = 100%;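 note: cells exposed to compound for 16 h at 37 °C before reading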
Summary of the method: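 Caspase 3/7 activation is scored as increased luminescence in Jurkat cells cultured with compound for 16 hours in complete medium. AC50 values come from Hill fits of qHTS concentration-response data normalized to DMSO and 100 uM tamoxifen controls.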

[3] = MultiTox-Fluor Cytotoxicity Assay - LYMP1-001 - Dead Cells (AID 946);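 note: 0% = DMSO and 100% = tetraoctylammonium bromide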
Summary of the method: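 Seed 2500 LYMP1-001 cells/well, incubate 5 hr at 37 C; add compound, 16 hr at 37 C; add MultiTox-Fluor reagent, 60 min RT; read dead-cell fluorescence Ex/Em=485/520. Normalize to DMSO and 15 uM tetraoctylammonium bromide.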

[4] = Cell Viability - LYMP1-003 - Assay at 40 hr (AID 964); note: % is set by controls: 0 for no effect and ±100 for the full control effect; nearly all actives have a fitted effect of over 60% in size
Summary of the method: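 This qHTS cytotoxicity screen treats human lymphoblastoid cells (LYMP1-003) with compounds for 40 hr and quantifies cellular ATP via luciferase luminescence.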

[5] = Cell Viability - LYMP2-009 (AID 968);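 note: 0% = DMSO alone and the full-kill end = tetraoctylammonium bromide at 92 µM; nearly all actives have a fitted effect of over 55% in size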
[6] = Cell Viability - LYMP2-011 (AID 969);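 note: 0% = DMSO only and full inhibition = 92 µM tetraoctylammonium bromide; nearly all actives have a fitted effect of over 60% in size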
Summary of the method: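 Acute toxicity is scored as a concentration-dependent drop in intracellular ATP of a human lymphoblastoid line after 24 hr treatment. Values are AC50s modeled with the Hill equation.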

[7] = Cell Viability - LYMP2-019 (AID 973);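 note: 0% = DMSO alone and full effect = 92 µM tetraoctylammonium bromide; nearly all actives have a fitted effect of over 55% in size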
Summary of the method: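 Cells plated at 2500/well and allowed 5 hr at 37 C before compound addition. After 24 hr incubation, CellTiter-Glo reagent was added, plates sat 30 min at room temperature, and luminescence was recorded.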

[8] = Cell Viability - LYMP2-002 (AID 977);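 note: plate controls were DMSO only for no effect and 92 µM tetraoctylammonium bromide for full effect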
Summary of the method: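 Luminescent ATP readout (CellTiter-Glo, 30 min room temperature) after 24 h compound exposure at 37 C of a human lymphoblastoid line, 2500 cells/well. AC50 values derived by standard Hill fitting of qHTS concentration-response data.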

[9] = Cell Viability - LYMP2-014 (AID 983);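 note: plate controls were DMSO only for no effect and 92 µM tetraoctylammonium bromide for full effect; nearly all actives have a fitted effect of over 50% in size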
Summary of the method: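 Decrease in intracellular ATP after 24 hr treatment at 37 C, measured by luciferase luminescence, indicated cytotoxicity. Concentration-response data were fitted with the standard Hill equation to give AC50.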

[10] = Cell Viability - LYMP2-020 (AID 986);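 note: plate controls were DMSO only for no effect and tetraoctylammonium bromide at 92 µM for full effect; nearly all actives have a fitted effect of over 55% in size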
Summary of the method: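 Acute cytotoxicity in a human lymphoblastoid line is scored as a concentration-dependent fall in cellular ATP after 24 hr at 37 C in complete medium. The positive control is tetraoctylammonium bromide, and potency is given as Hill-fit AC50.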

[11] = Cell Viability - LYMP2-022 (AID 987);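 note: 0% = DMSO alone and full effect = tetraoctylammonium bromide at 92 µM; nearly all actives have a fitted effect of over 55% in size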
Summary of the method: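 Acute toxicity in a human lymphoblastoid line is scored as decreased intracellular ATP after 24 hr compound treatment at 37 C. ATP is measured by CellTiter-Glo luminescence; curves are fitted with the Hill equation to give AC50.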

[12] = qHTS assay for environmental chemicals that activate the Aryl hydrocarbon Receptor (AhR) signaling pathway (AID 651777); conditions: 1A2-DRE human hepatoma cells, luciferase, 24 h; activation: stronger effect = higher value; note: nearly all actives have a fitted effect of over 15% in size; note: potency is the fitted concentration of half-maximal effect; for activation: % of control where 0% means no effect
Summary of the method: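 Human hepatoma 1A2-DRE cells stably carrying a DRE/CYP1A2 promoter–luciferase reporter, 1,200 cells/well, exposed to compound 24 hr at 37 C. Luciferase read by One-Glo luminescence after 30 min at room temperature; increased signal marks AhR activation.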

[13] = molecular target: Peroxisome proliferator-activated receptor alpha (Homo sapiens) (UniProt Q07869); assay: qHTS assay for small molecule agonists of the peroxisome proliferator-activated receptor alpha (PPARalpha) signaling pathway (AID 651778); conditions: PathHunter PPARalpha complementation, chemiluminescence, 6 h; stronger effect = higher value; note: % of control where 0% means no effect
Summary of the method: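 Cells plated at 2,000/well and held overnight at 37 C, 5% CO2, then compound added by pin tool for 6 hr; after PathHunter detection reagent and 60 min at room temperature, chemiluminescence from enzyme complementation was read.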

[14] = qHTS assay for cell viability of the p53RE-bla HCT-116 cell line (AID 743292)
Summary of the method: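 CellSensor p53RE-bla HCT-116 cells (4,000/well) pre-incubated 5 h at 37 C, then exposed to compounds in DMSO for 16 h at 37 C. Viability read as ATP content by CellTiter-Glo luminescence after 30 min at room temperature.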

[15] = Cell Viability - Renal Proximal Tubule (AID 545);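 note: cells exposed to compound for 40 hours; nearly all actives have a fitted effect of over 40% in size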
Summary of the method: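 Cytotoxicity is scored as a concentration-dependent drop in cellular ATP in primary rat renal proximal tubule cells exposed for 40 hr. AC50 derives from Hill modelling.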

[16] = Cellular Toxicity (caspase-3) NIH 3T3 (AID 666);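 note: caspase signal read after 16 h compound exposure; 0% = DMSO basal and 100% = 100 µM tamoxifen stimulation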
Summary of the method: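 Concentration-response qHTS in NIH 3T3 mouse fibroblasts scores caspase-3/7 activation as rising luminescence after 16 hr compound exposure. Signals are scaled between DMSO-only and 100 uM tamoxifen.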

[17] = Cellular Toxicity (caspase-3) Renal Proximal Tubule (AID 667);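 note: cells exposed to compound for 16 hours at 37 °C before detection; 0% = DMSO basal and 100% = 10 µM staurosporine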
Summary of the method: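 In qHTS format, rat primary proximal tubule cells seeded at 1000 per well are exposed to compounds for 16 hours at 37 °C. An increase in Caspase-Glo 3/7 luminescence indicates caspase activation.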

[18] = Cell Viability - LYMP1-003 - Assay at 24 hr (AID 963);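 note: plate controls were DMSO only for no effect and tetraoctylammonium bromide positive control for full effect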
Summary of the method: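 Acute toxicity in LYMP1-003 lymphoblastoid cells: 24 hr compound treatment at 37 C, ATP measured with CellTiter-Glo after 30 min at room temperature. AC50 derived by fitting the Hill equation to qHTS titrations.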

[19] = Cell Viability - LYMP2-006 (AID 978); note: % is set by controls: 0 for no effect and ±100 for the full control effect; nearly all actives have a fitted effect of over 60% in size
Summary of the method: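 Concentration-dependent loss of intracellular ATP in a human lymphoblastoid line after 24 hr treatment at 37 C was measured by CellTiter-Glo luminescence, with AC50 values obtained from standard Hill-equation modelling.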

[20] = Cell Viability - LYMP2-010 (AID 981)
Summary of the method: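 Acute toxicity is scored as a concentration-dependent loss of cellular ATP in human lymphoblastoid cells after 24 hr compound exposure in complete medium. Tetraoctylammonium bromide is the positive control.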

Peroxisome proliferator-activated receptor alpha (Homo sapiens), sequence (Q07869 whole entry, looked up): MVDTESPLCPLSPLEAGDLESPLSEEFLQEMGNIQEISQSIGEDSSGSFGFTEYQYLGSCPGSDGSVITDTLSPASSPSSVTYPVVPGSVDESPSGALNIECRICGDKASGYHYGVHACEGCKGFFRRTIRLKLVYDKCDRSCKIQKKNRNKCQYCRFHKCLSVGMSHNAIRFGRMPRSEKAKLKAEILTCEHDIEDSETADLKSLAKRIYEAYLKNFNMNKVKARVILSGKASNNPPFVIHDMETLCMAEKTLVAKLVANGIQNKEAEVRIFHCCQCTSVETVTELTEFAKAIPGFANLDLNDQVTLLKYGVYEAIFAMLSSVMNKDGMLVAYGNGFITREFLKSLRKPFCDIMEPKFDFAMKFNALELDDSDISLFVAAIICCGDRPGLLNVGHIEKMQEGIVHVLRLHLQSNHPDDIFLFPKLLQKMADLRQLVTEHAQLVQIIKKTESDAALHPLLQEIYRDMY

N#C/C(N)=C(/N)C#N
inactive: Potency [1] | caspase-3 activation [2] 1.12% | outcome [3] | Potency [4] | Potency [5] | Potency [6] | Potency [7] | Potency [8] | Potency [9] | Potency [10] | Potency [11] | activation [12] 0.971% | max response [13] -0.162% | Potency [14]

ClCc1ccccn1
inactive: Potency [1] | outcome [15] | caspase-3 activation [2] 1.38% | Potency [16] | outcome [17] | outcome [3] | outcome [18] | Potency [4] | Potency [5] | Potency [7] | Potency [8] | Potency [19] | Potency [9] | Potency [10] | Potency [11] | activation [12] -0.85% and 1.26% | max response [13] -1.73% and -0.41% | Potency [14]

Cc1cc(Cl)ccc1O
inactive: caspase-3 activation [2] 4.09% | Potency [16] | outcome [3] | outcome [18] | Potency [4] | Potency [5] | Potency [6] | Potency [7] | Potency [8] | Potency [19] | Potency [20] | Potency [9] | Potency [10] | Potency [11] | activation [12] 0.484%

COc1c(C(C)(C)C)cc([N+](=O)[O-])c(C)c1[N+](=O)[O-]
inactive: Potency [1] | outcome [15] | caspase-3 activation [2] -1.52% | Potency [16] | outcome [17] | outcome [3] | outcome [18] | Potency [4] | Potency [6] | Potency [7] | Potency [8] | Potency [19] | Potency [20] | Potency [9] | Potency [10] | Potency [11] | activation [12] 0.103% | max response [13] 1.79% | Potency [14]

Cc1cc(-c2cc(C)c(N)c(C)c2)cc(C)c1N
inactive: Potency [1] | outcome [15] | caspase-3 activation [2] 1.01% | Potency [16] | outcome [17] | outcome [3] | Potency [4] | Potency [5] | Potency [6] | Potency [8] | Potency [19] | Potency [10] | Potency [11] | max response [13] -3.9% | Potency [14]
active: Potency [12] 10 µM

O=[N+]([O-])c1ccc(Cl)c(Cl)c1Cl
inactive: outcome [15] | caspase-3 activation [2] -0.417% | Potency [16] | outcome [17] | outcome [3] | outcome [18] | Potency [4] | Potency [5] | Potency [6] | Potency [7] | Potency [8] | Potency [19] | Potency [20] | Potency [10] | Potency [11] | activation [12] -1.85% | max response [13] 10.7% | Potency [14]

CC(C)OC(=O)Cc1ccccc1
inactive: outcome [15] | caspase-3 activation [2] -1.43% | Potency [16] | outcome [17] | outcome [3] | Potency [4] | Potency [5] | Potency [6] | Potency [19] | Potency [20] | Potency [9] | Potency [10] | Potency [11] | Potency [14]

Source: PubChem BioAssay (NCATS)
